Rows were chosen to be rich in hits. Some 9.1% of all compounds tested hit in one or more screens of this group.
Htt clearance = clearance of mutant huntingtin inclusions, primary screen, imaging, HeLa Exon1htt(103Q)mCFP, confocal imaging | aggregate imaging; zero = plate's median compound well | inhibition, % at 1.5 µM | 0.42% of 47,000 active;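 active means inhibition of aggregate fluorescence above about 70%, also judged a hit by eye on the cell image, limit read from the data, passing the limit was not always enough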;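 further: cells exposed to compound for three days before fixation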
M1 antagonist = antagonists of rat M1 muscarinic receptor. Muscarinic acetylcholine receptor M1 (Rattus norvegicus), P08482. 3.4% of 64,000 active. AID 628, 2007. B-score at 10 µM. CHO-M1 cells, Fluo-4 calcium, ACh EC80 antagonist mode; stronger effect = lower value;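 active means calcium fluorescence response, raw or row-and-column corrected B-score, differing from the plate sample mean either way at a set confidence level, mostly lower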
M1 agonist = M1 muscarinic receptor agonists, primary screen, CHO-M1 cells, Fluo-4 calcium, agonist mode. Muscarinic acetylcholine receptor M1. Fluo-4 calcium fluorescence; stronger effect = higher value. B-score at 10 µM. 3% of 64,000 active. AID 626, 2007;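 active means fluorescence rise, raw or as B-score row- and column-corrected plate score, outside the 99.7% band of its plate's samples, either direction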
D1 allo mod = D1 CRE-luciferase signal change, two-sided – cell-based, HEK293 D1, dopamine EC30, D1 allosteric modulator project, primary screen; D(1A) dopamine receptor (Homo sapiens), P21728; dopamine EC30 potentiation; actives deviate in either direction; B-score at 10 µM; 5.9% of 58,000 active;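 active means luminescence count or its row- and column-corrected plate score outside the 99.7% band of the plate's sample wells, on either side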
Target sequence (P21728 whole entry, looked up): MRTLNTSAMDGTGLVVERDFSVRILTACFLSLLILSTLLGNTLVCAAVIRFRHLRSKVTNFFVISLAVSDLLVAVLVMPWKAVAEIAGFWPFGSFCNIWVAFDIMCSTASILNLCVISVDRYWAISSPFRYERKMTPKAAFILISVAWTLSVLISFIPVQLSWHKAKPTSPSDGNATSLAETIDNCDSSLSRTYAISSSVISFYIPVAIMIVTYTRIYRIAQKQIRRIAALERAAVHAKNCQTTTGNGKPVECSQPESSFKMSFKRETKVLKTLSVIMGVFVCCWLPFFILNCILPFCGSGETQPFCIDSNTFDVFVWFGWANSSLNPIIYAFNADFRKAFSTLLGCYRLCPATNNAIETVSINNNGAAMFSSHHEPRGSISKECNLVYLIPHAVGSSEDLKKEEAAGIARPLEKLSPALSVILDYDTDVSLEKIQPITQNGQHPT
M1 antag conf = rat M1 muscarinic receptor antagonists, confirmation, CHO cells, Fluo-4 calcium, duplicate; shares compounds with M1 antagonist; ACh EC80 antagonism; stronger effect = lower value; calcium response (max-min fluorescence) at 10 µM; 43% of 1,700 active; AID 677, 2007;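 active means calcium response below the same-plate mean of wells given acetylcholine alone at its 80%-effect dose, minus 3 SD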
mGluR4 antag = human mGluR4 response to M1 antagonist hits, M1 allosteric modulator project, cell-based, antagonist mode, secondary assay 1; shares compounds with M1 antagonist; CHO-mGluR4 calcium flux, Fluo-4 fluorescence, glutamate EC80; stronger effect = lower value; fluorescence response (max-min) at 10 µM; 0.9% of 1,700 active;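 active means fluorescence response below the plate's average for near-maximal glutamate wells, less 3 SD of those wells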;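 further: raw unnormalized fluorescence span taken in the window right after glutamate addition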
Large screens that a line does not name were inactive (follow-up assays come after a bar, where shown).

O=C(CCC(=O)OCCCC(F)(F)C(F)(F)F)NC1CCCCC1	M1 antagonist -8.2 (no result: Htt clearance) | M1 antag conf inactive | mGluR4 antag inactive
Cc1cc(C)cc(OCC(=O)Nc2ccc(N3CCCC3)cc2)c1	M1 antagonist -7.6 (no result: Htt clearance) | M1 antag conf 155 | mGluR4 antag inactive
COc1nc2ccc(C)cc2cc1-c1noc(-c2ccccc2)n1	none (no result: M1 antagonist, M1 agonist, D1 allo mod)
COc1ccccc1-n1c(CNc2c(C)cccc2C)nnc1SCC(=O)N1CCOCC1	none
CS(=O)(=O)N(CCc1ccccc1)CC(N)=O	none (no result: D1 allo mod)
CC1(C)CC(=O)c2cnc(NC(=O)CSc3nc4ccccc4o3)nc2C1	none
COCCn1c(=N)c(C(=O)NCCc2ccccc2)cc2c(=O)n3cccc(C)c3nc21	M1 antagonist -4.65 (no result: Htt clearance) | M1 antag conf 194 | mGluR4 antag inactive
COC(=O)c1[nH]c2ccc(C)cc2c1NC(=O)CCN1CCN(Cc2ccc3c(c2)OCO3)CC1	M1 antagonist -20.2 | M1 antag conf 38.2 | mGluR4 antag inactive
O=[N+]([O-])c1ccc(Sc2nccn2Cc2ccccc2)c([N+](=O)[O-])c1	none (no result: M1 antagonist, M1 agonist, D1 allo mod)
CCOC(=O)Nc1ccc2c(c1)N(C(=O)CCN1CCOCC1)c1ccccc1S2=O (configuration not stated)	M1 antagonist -10.5 | M1 antag conf 55.1 | mGluR4 antag inactive
CCn1c(Cc2ccccc2)nnc1SCC(=O)Nc1ccc(S(N)(=O)=O)cc1	none
CC(=O)CC1OC(=O)C(Br)=C1NCc1ccccc1 (configuration not stated)	M1 antagonist -2.33 | M1 antag conf inactive | mGluR4 antag inactive
Cc1cccn2c(=O)c3cc(C(=O)NCCCN4CCCC4=O)n(C)c3nc12	M1 antagonist -3.09 | M1 antag conf 615 | mGluR4 antag inactive
COCCn1c(=NC(=O)CSCC(=O)Nc2cc(C)on2)sc2cc(C(=O)OC)ccc21	none (no result: Htt clearance, D1 allo mod)
CCCCn1c(=O)[nH]c2ccccc21	M1 antagonist -2.36 | M1 antag conf inactive | mGluR4 antag inactive
N#CCCN1CCN(S(=O)(=O)c2ccc(S(=O)(=O)N3CCCCCC3)cc2)CC1	none (no result: Htt clearance)
CCOC(=O)c1sc2nc(N3CCOCC3)c3c(c2c1N)CCCC3	none (no result: Htt clearance)
CCN1CCc2nc(SCC(=O)Nc3ccc(OC)cc3)c(C#N)cc2C1	M1 antagonist -0.733 (no result: Htt clearance, D1 allo mod) | M1 antag conf inactive | mGluR4 antag inactive
COC(=O)c1[nH]c2ccccc2c1NC(=O)CN1CCC(C(N)=O)(N2CCCCC2)CC1	M1 antagonist -2.55 (no result: Htt clearance) | M1 antag conf inactive | mGluR4 antag inactive
Cc1ccc(OCC(=O)Nc2ccc(N3CCCC3)cc2)cc1C	M1 antagonist -3.6 | M1 antag conf inactive | mGluR4 antag inactive
Cc1ccc(OCCOCCn2ccnc2)c(Br)c1	none (no result: Htt clearance)
CC1CCCN(C(=O)COC(=O)c2n[nH]c3ccccc23)C1 (configuration not stated)	M1 antagonist -9.56 | M1 antag conf inactive | mGluR4 antag inactive
O=C1CC(N2CCC(c3nc4ccccc4s3)CC2)C(=O)N1 (configuration not stated)	M1 antagonist -1.71 | M1 antag conf inactive | mGluR4 antag inactive
CCC1CCCCN1CCNC(=O)C1CCN(S(=O)(=O)c2c(C)noc2C)CC1 (configuration not stated)	M1 antagonist -11.9 (no result: Htt clearance, D1 allo mod) | M1 antag conf 385 | mGluR4 antag inactive
Cc1onc(-c2ccccc2Cl)c1C(=O)Nc1ccc(-c2nnc3n2CCCCC3)cc1	M1 antagonist -2.29 (no result: Htt clearance) | M1 antag conf 408 | mGluR4 antag inactive
Cc1ccc(NC(=O)N2CCCN(Cc3ccc(F)cc3)C2)cc1C	M1 antagonist -5.11 (no result: Htt clearance) | M1 antag conf inactive | mGluR4 antag inactive
O=C(CSc1nc2scc(-c3ccco3)c2c(=O)n1-c1ccccc1)N1CCOCC1	none
N#CC1=C(N)N2C(=C(C#N)C13CCN(Cc1ccccc1)CC3)Nc1ccccc12	M1 antagonist -3.42 | M1 antag conf 405 | mGluR4 antag inactive
O=C(C1CCCN(Cc2ccccc2Br)C1)N1CCCCC1 (configuration not stated)	M1 antagonist -2.32 (no result: Htt clearance) | M1 antag conf 397 | mGluR4 antag inactive
O=C(NCc1ccco1)C(c1cccs1)N(Cc1ccccc1)C(=O)Cn1nnc2ccccc21 (configuration not stated)	none (no result: Htt clearance)
c1cnc(N2CC[N+]3(CCCC3)CC2)nc1	M1 antagonist -5 | M1 antag conf 163 | mGluR4 antag inactive
O=C1CC(N2CCN(c3ccc(S(=O)(=O)N4CCOCC4)cc3)CC2)C(=O)N1Cc1ccccc1 (configuration not stated)	M1 antagonist -3.4 | M1 antag conf 607 | mGluR4 antag inactive
O=C(CSc1nnc(-c2ccco2)n1Cc1ccccc1)c1ccccc1	M1 antagonist -2 (no result: Htt clearance) | M1 antag conf inactive | mGluR4 antag inactive
COc1ccccc1N1CCN(C(=O)Cc2cccs2)CC1	M1 antagonist -1.85 | M1 antag conf inactive | mGluR4 antag inactive
COC(=O)c1ccccc1OC(=O)c1ccc(Br)o1	M1 antagonist -4.49 | M1 antag conf inactive | mGluR4 antag inactive
O=C(O)CNS(=O)(=O)c1ccc(F)cc1	none
Cc1cc(NC(=O)CSc2ccc(-c3ccccc3)nn2)no1	none (no result: M1 antagonist, M1 agonist, D1 allo mod)
COc1ccc(N2CCN(C(CNC(=O)C3CCCCC3)c3cccnc3)CC2)cc1 (configuration not stated)	M1 antagonist -2.88 (no result: Htt clearance) | M1 antag conf inactive | mGluR4 antag inactive
Nc1ncnc2nc(SCCN3CCCCC3)[nH]c12	M1 antagonist -2.8 | M1 antag conf inactive | mGluR4 antag inactive
CCCN(CCC)CCCNC(=O)c1cc2cc3ccc(OC)cc3nc2o1	M1 antagonist -6.97 | M1 antag conf 437 | mGluR4 antag inactive
c1cncc(-c2nnc(C3CCCCC3)o2)c1	none (no result: Htt clearance)
CCCc1cc(C(N)=O)c(NC(=O)C2CCCO2)s1 (configuration not stated)	none
COc1ccc2[nH]c3nc(SCc4nnc(-c5ccccc5)o4)nnc3c2c1	none
CON1C(=O)C(=O)N(OC)C(C)(C)C1C (configuration not stated)	none (no result: M1 antagonist, M1 agonist, D1 allo mod)
CCn1c(CNc2ccc(F)cc2)nnc1SCCN1CCCCC1	M1 antagonist -3.27 | M1 antag conf 570 | mGluR4 antag inactive
